Reference: PubChem BioAssay (NCI)
This is part of a sample that, as a whole, favours compounds with a hit. Of some 83,000 tested, about 20% had one in any assay.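 Step 1: grow cells in 96-well plates. Step 2: add test compound at a single concentration. Step 3: incubate 48 h. Step 4: record percent growth.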 Unmarked numbers belong to inactive results. Activity calls are given as the source filed them.

system: HOP-92 NSCLC; test: NCI-60 one-dose screen, 48 h (100 = growth as untreated, 0 = no growth, -100 = all killed); conditions: 10 µM unless noted
Description: Growth inhibition of the HOP-92 human Non-Small Cell Lung tumor cell line is measured as a screen for anti-cancer activity. Cells are grown in 96 well plates and exposed to the test compound for 48 hours. Compounds are tested at a single concentration, which is 10^-5 M for most compounds. The reported endpoint is percent growth (GI% or GIPRCNT), where numbers from 0 - 100% represent growth inhibition, and numbers from -100% - 0 represent cell death. For example, a value of 40 represents 60% growth inhibition. A value of 0 means no net growth occurred over the course of the experiment. A value of -40 indicates 40% of cells at the beginning of the experiment died by the end of the experiment. A value of -100 means all cells are dead at the end of the experiment.
NCI-60 Human Tumor Cell Lines Screen was performed using the standard one-dose NCI protocol, which is described in more detail at https://dtp.cancer.gov/discovery_development/nci-60/default.htm.
Compounds with GIPRCNT values below 10 were considered active. Activity score was based on GIPRCNT using the following formula: […]
Score is 0 for GIPRCNT values of 100 or above, 50 for GIPRCNT values of 0, and 100 for GIPRCNT values of -100.

Row | SMILES | growth
1 | CC(=O)OC1CCC2(C)C(=CCC3C4CC(CN5CC5)C(=O)C4(C)CCC32)C1 (stereo not given) | 92.1%
2 | CCN1CC2(CN(CC)C1=S)C(=O)NC(=O)NC2=O | 53.9%
3 | CCOc1cc(/C=N\Nc2nnc(C)n2N)c(C)cc1N(CCCl)CCCl | -17.4% (active)
4 | CC(=O)Nc1ccc(Cc2ccc(NC(C)=O)cc2)cc1 | 45.6%
5 | ClCCN(CCCl)C(c1ccccc1)c1ccc(Cl)cc1 (stereo not given) | 57.4%
6 | Oc1ccc2c3c1O[C@H]1c4[nH]c5ccccc5c4C[C@@]4(O)C(C2)N(CC2CC2)CC[C@]314 | 82.9%
7 | COP(=S)(OC)Oc1ccc(SC)c(C)c1 | 72.6%
8 | O=[N+]([O-])c1ccc(/C=C/C=C/c2ccc(S(=O)(=O)F)cc2)c(Cl)c1 | 86.1%
9 | O=C1NC(=O)C(=Cc2cn(Cc3ccccc3)c3ccccc23)C(=O)N1 | 79.3%
10 | CNC(=O)Oc1cccc(OC)c1 | 125%
11 | Nc1ccc([N+](=O)[O-])c2c1Oc1ccccc1O2 | 84.4%
12 | C=CC(O)CN1CC1CC (stereo not given) | 93.6%
13 | O=C1c2ccccc2C(=O)N1[N+](=O)[O-] | 91.1%
14 | C#CC1(O)CCC2(C)C(CCC3C4CCC(=O)C4(C)CCC32)C1 (stereo not given) | 86.1%
15 | NC(=O)OCC(CO)(c1ccccc1)c1ccccc1 | 92.9%
16 | CCCCCCCCCCOc1ccc(C(=O)Oc2ccc(CSP3(=O)OCC4OC(n5ccc(=O)[nH]c5=O)C(F)C4OP(=O)(O)OCC4OC(n5cnc6c(N)ncnc65)C(F)C4O3)cc2)cc1 (stereo not given) | 85.4%
17 | Cc1cc(CCl)c(C)cc1CCl | 79.3%
18 | O=C(c1cccs1)C1NO[N+]([O-])=C1c1cccs1 (stereo not given) | -35.9% (active)
19 | O=C(N/N=C/c1ccc([N+](=O)[O-])o1)c1cc([N+](=O)[O-])cc([N+](=O)[O-])c1O | 117%
20 | CC1(CF)NC(=O)NC1=O (stereo not given) | 84.4%

Row | SMILES | growth
21 | CCOc1c(Cl)cc(CNC(C)C(O)c2ccccc2)cc1OC (stereo not given) | 27%
22 | N#C[Se]CCN1C(=O)C2C(C1=O)[C@H]1C=C[C@@H]2S1 (stereo not given in full) | -46.3% (active)
23 | CC[C@]12C=CCN3CC[C@@]4(c5ccc(OC)cc5N(C)[C@H]4[C@@](O)(C(=O)OC)[C@@H]1OC(=O)CCCN1CCN(CCCC(=O)O[C@@H]4[C@]5(CC)C=CCN6CC[C@@]7(c8ccc(OC)cc8N(C)[C@H]7[C@@]4(O)C(=O)OC)[C@@H]65)CC1)[C@@H]32 | -63.3% (active)
24 | CNC(=O)O/N=C(/C)c1ccc(Cl)cc1 | 86.4%
25 | OC1(c2ccc(Cl)cc2Cl)c2ccccc2C2=NCCN21 (stereo not given) | -2.5% (active)
26 | [Cl][Hg][n]1cnc2c(Cl)c(Cl)c(Cl)cc21 | 116%
27 | CC1CC=CCC12C(=O)NC(=S)NC2=O (stereo not given) | 105%
28 | COc1ccc(NP2(=O)OCC(C)(N)CO2)cc1 (stereo not given) | 94.8%
29 | O=S(=O)(O)c1ccc(-c2ccc([As](=O)(O)O)cc2)cc1 | -91% (active)
30 | CC1([N+](=O)[O-])COP(=O)(Nc2ccc(F)cc2)OC1 (stereo not given) | 118%
31 | CCCCCCCCCCCCOc1ccc(C(=O)Oc2ccc(CSP3(=O)OCC4OC(n5cnc6c(N)ncnc65)C(F)C4OP(=O)(O)OCC4OC(n5ccc(=O)[nH]c5=O)C(F)C4O3)cc2)cc1 (stereo not given) | 86.9%
32 | Nc1c(Br)cc([N+](=O)[O-])cc1[N+](=O)[O-] | 120%
33 | Oc1ccc(O)c2c1C1(Cl)C(Cl)=C(Cl)C2(Cl)C1(Cl)Cl | 12%
34 | OC1(c2ccccc2F)c2ccccc2C2=NCCN21 (stereo not given) | 78.9%
35 | NC(Cc1ccc(O)cc1)C(=O)N/N=C/c1ccc(N(CCCl)CCCl)cc1 (stereo not given) | 82.1%
36 | Oc1ccccc1OB(Oc1ccccc1O)N(CCCl)CCCl | 74.5%
37 | CC(C)OC(=S)[S-].[Au+].c1ccc([PH+](c2ccccc2)c2ccccc2)cc1 | -23% (active)
38 | COc1cccc2c1C(=O)c1c(O)c3c(c(O)c1C2=O)CC(O)(/C(C)=N/NC(=O)CCC(=O)N/N=C(\C)C1(O)Cc2c(O)c4c(c(O)c2C(OC2CC(N)C(O)C(C)O2)C1)C(=O)c1c(OC)cccc1C4=O)CC3OC1CC(N)C(O)C(C)O1 (stereo not given) | -40.3% [5 µM] (active)
39 | COC[CH2][Hg][C]#[C][Hg][CH2]COC | 111%
40 | C/C(=C\C(=O)O[C@H]1[C@@H]2[C@H](C)CC[C@H]2[C@]2(C)O[C@@]1(C1CCCCC1)C[C@H]2OC(=O)CO)c1ccccc1 | 18.3%
